Assay outcomes: PubChem BioAssay, The Scripps Research Institute Molecular Screening Center
Only some compounds are listed: those with a hit (about 2.3% of all), similar ones and a draw of the others.
CHRM1 antagonist: blocks human M1 muscarinic receptor | P11229 | CHO-K1 hM1, Fluo-8 calcium fluorescence, ACh EC80 antagonist | inhibition, % at 3 µM | 360,000 tested, 1.3% active;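 active means percent inhibition above its own plate's cutoff, namely the mean of that plate's compound wells plus 3 SD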;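 further: peak over basal fluorescence ratio during 140 s after agonist addition; 0% = ACh EC80 plus DMSO and 100% = DMSO alone without agonist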
Target sequence (P11229 whole entry, looked up): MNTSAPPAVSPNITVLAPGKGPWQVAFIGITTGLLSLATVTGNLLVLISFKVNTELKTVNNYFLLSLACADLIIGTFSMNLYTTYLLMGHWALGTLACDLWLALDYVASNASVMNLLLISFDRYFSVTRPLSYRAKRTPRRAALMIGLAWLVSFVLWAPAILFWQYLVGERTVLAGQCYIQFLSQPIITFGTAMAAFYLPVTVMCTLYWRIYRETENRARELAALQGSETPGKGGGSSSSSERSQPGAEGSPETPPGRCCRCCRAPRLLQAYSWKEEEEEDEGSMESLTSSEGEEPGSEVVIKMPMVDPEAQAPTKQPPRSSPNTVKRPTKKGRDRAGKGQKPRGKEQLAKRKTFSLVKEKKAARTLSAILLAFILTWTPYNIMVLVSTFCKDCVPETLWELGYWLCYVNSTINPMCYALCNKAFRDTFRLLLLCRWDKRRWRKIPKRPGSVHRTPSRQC
M1 ag parental: M1 agonist counterscreen hit in parental CHO-K1 cells; 360,000 tested, 0.48% active; activation, % at 3 µM; Fluo-8 calcium fluorescence; scaled to maximal ATP response, vehicle zero; AID 602248; in the data active means activation above about 15%;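 further: untransfected CHO-K1 host cells lacking M1 receptor as counterscreen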
M1 ag: activates human CHRM1 receptor; P11229; CHO-K1 hM1, Fluo-8 calcium fluorescence, agonist mode; 0% DMSO, 100% acetylcholine EC100; activation, % at 3 µM; 360,000 tested, 0.33% active; AID 588814;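 active means activation above the run's mean compound activation plus 3 SD, cut at about 16% in these data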;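 further: peak over basal fluorescence ratio within a 140 s kinetic read after compound addition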
M1 PAM parental: counter-screen for M1 PAMs: effect in parental CHO-K1 cells | 360,000 tested, 0.02% active | activation, % at 3 µM | ATP EC20, Fluo-8 calcium fluorescence; 0% at ATP EC20, 100% at ATP max;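 active means activation above the run cutoff, the mean activation of all test compounds plus 3 SD, cut at about 40% in these data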;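 further: peak over basal fluorescence ratio in a 140 s read after ATP addition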
CHRM1 PAM: potentiates human M1 receptor response to acetylcholine; 360,000 tested, 0.088% active; activation, % at 3 µM; AID 588819; CHO-K1 hM1, Fluo-8 calcium fluorescence, ACh EC20; 0% = ACh EC20, 100% = maximal ACh; in the data active means activation above about 19%, passing the limit was not always enough
CHO-K1 Ca antag: M1 antagonist counterscreen hit in parental CHO-K1 cells; ATP-induced calcium, Fluo-8 fluorescence; inhibition, % at 3 µM; 360,000 tested, 0.6% active; AID 602250;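 active means inhibition above a per-plate cutoff, the plate's mean sample inhibition plus 3 SD, cut at about 24% in these data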;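 further: 0% = DMSO plus EC80 ATP and 100% = DMSO alone without ATP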
An asterisk follows results filed as active; · = no result shown.

SMILES	CHRM1 antagonist	M1 ag parental	M1 ag	M1 PAM parental	CHRM1 PAM	CHO-K1 Ca antag
Cc1ccc(N2C(=O)C(CN3CCCC3)C2c2ccccc2)cc1 (stereo unspecified)	25*	1	-16	-5	-37	-5
COC(=O)c1ccc(CNC(=O)c2ccccc2C(=O)NCC2(CBr)OCCO2)cc1	-12	2	-2	17	7	-15
CCN(CC)S(=O)(=O)c1ccc(NC(=O)c2cc(-c3cccs3)nc3ccccc23)cc1	16	2	-3	15	-7	1
O=S(=O)(c1ccc(N2CCCC2)nc1)N1CCCC1	-1	5	-6	4	2	-11
COc1ccc(-c2cc(-c3nc4ccccn4c3NCc3ccccc3)ccc2OC)cc1	87*	11	4	-22	-32	52*
O=C(CN1CCN(Cc2ccccc2)CC1)Nc1cccc(C(F)(F)F)c1	-10	0	-4	-8	11	26*
OC(c1ccc(F)c(F)c1)c1nc(-c2ccc3ccccc3c2)cs1 (stereo unspecified)	-7	1	-2	15	2	-10
CC(C)CN1C(=O)C(=O)N(CC(=O)N2c3ccccc3NC(=O)CC2C)C1=O (stereo unspecified)	-12	1	-1	9	8	-13
Brc1cccc(-c2nc3c4ccccc4ccn3c2Cc2ccsc2)c1	-25	0	-4	4	0	-16
Cc1ccccc1NS(=O)(=O)c1ccc(C(=O)NCc2ccccc2CN2CCCC2)cc1	29	1	-6	-8	-25	22
Cc1ccc(NC(=O)COc2cccc(C)c2C)cc1S(=O)(=O)N1CCCCCC1	15	2	-2	-1	-8	8
COc1ccc(Cc2c(-c3ccc(C)cc3)nc3ccc(Cl)cn23)c(C)c1	4	0	-10	5	1	5
Cn1ccnc1C1CCCCN1Cc1nc(Cc2ccccc2F)no1 (stereo unspecified)	99*	4	-7	12	-26	-12
CC(=O)N1CCc2c(sc(NC(=O)C3CCN(S(=O)(=O)c4cccs4)CC3)c2C(N)=O)C1	-7	1	-4	-1	9	6
CC[N+](C)(C)CC/C=C1/c2ccccc2Sc2ccc(Cl)cc21	100*	1	-6	-6	-24	0
COc1ccc(C(O)(CCN2CCCCC2)C2CCCCC2)cc1 (stereo unspecified)	101*	0	-9	-4	-27	3
CC1(C(=O)Nc2ccc3c(c2)OCCO3)CCN1C(=O)c1ccco1 (stereo unspecified)	-16	1	-1	3	3	-9
Cc1ccc(C(C)C)c(OCCNC(=O)c2cncc(Br)c2)c1	4	2	3	11	6	-3
CCOC(=O)C1CCCN(C(=O)c2cncc(Br)c2)CC1 (stereo unspecified)	-8	0	-3	12	5	-4
Cc1ccc(S(=O)(=O)N2[C@H](c3cccc(Cl)c3)CC(=O)[C@@H]3CN(S(=O)(=O)c4ccccc4C)[C@H](c4ccc(Cl)cc4)C[C@@H]32)cc1	-3	1	-3	17	3	-14
CCc1ccccc1NC(=O)c1ccc(CN2CCC(Cc3ccccc3)CC2)cc1	38*	2	-4	23	-20	-12
CC1C(=O)OC2C1CCC1(C)C3(C)C(=O)C=CC213 (stereo unspecified)	4	0	-6	-8	-5	8
N#C/C(=C\c1cc(Br)ccc1F)C(=O)NC1CC1	-3	1	1	3	6	-5
CCCCn1c(N)c(N(CCOC)C(=O)c2cc(C)oc2C)c(=O)[nH]c1=O	-5	4	-3	-20	5	24*
CCCCCCN1C[C@H](n2cc(C3CC3)nn2)[C@@H](O)C[C@@H]1c1ccc(Cl)cc1	-17	1	-8	23	8	-14
SMILES	CHRM1 antagonist	M1 ag parental	M1 ag	M1 PAM parental	CHRM1 PAM	CHO-K1 Ca antag
O=C1[C@H]2[C@@H](c3ccc(Cl)cc3)N3C(=O)N(c4cccc(Br)c4)C(=O)[C@@]3(Cc3ccc(Cl)cc3)[C@H]2C(=O)N1C1CCCCC1	-1	1	-7	14	0	-19
c1ccc(Cn2c(NCc3ccco3)nc3ccccc32)cc1	16	1	-6	-3	-12	25*
COc1ccc(C2=Nc3ccccc3NC(=O)C2N(CCc2ccccc2)C(=O)c2cccs2)cc1 (stereo unspecified)	-7	1	-4	29	-8	-18
CC(=O)N(c1ccc(C)cc1)C1C=CS(=O)(=O)C1 (stereo unspecified)	-6	0	-3	-4	0	24*
O=C(C(Cc1ccccc1)N1C(=O)c2ccccc2C1=O)N1CCc2ccccc21 (stereo unspecified)	-12	0	-1	-7	11	26*
COc1ccc(/C=C/CN2CCCC(CO)(Cc3cccc(Cl)c3)C2)cc1 (stereo unspecified)	19	28*	2	9	-7	-4
O=C(COc1ccccc1)NC(=S)N1CCc2ccccc21	11	0	-4	-14	-7	24*
CC(NC(=O)NCCCC(=O)O)(C(F)(F)F)C(F)(F)F	-1	0	0	-5	6	25*
COc1ccc2[nH]c(=O)c(CN(Cc3cccs3)S(=O)(=O)c3cccc4nsnc34)cc2c1	32*	9	-3	4	-13	-13
CN(C)c1ccc(CN2CCCCCC2)cc1	45*	0	-5	4	-3	4
CC1(C)CC1C(=O)Nc1ccc([N+](=O)[O-])cc1Br (stereo unspecified)	-8	0	-7	4	13	-2
COC(=O)c1ccc(CN2CCC(CO)(Cc3cccc(OC)c3)CC2)cc1	75*	0	-7	5	-28	4
O=C(NNC(=O)c1cc(-c2cccnc2)nc2ccccc12)Nc1ccc(Cl)cc1	63*	15	3	-16	-18	29*
O=C(O)c1cc([N+](=O)[O-])ccc1NCc1ccccc1	3	0	-2	-6	-2	13
COc1cccc(CN2CCCC(C(=O)Nc3ccc(-c4cscn4)cc3)C2)c1 (stereo unspecified)	35*	5	-3	-3	-20	-4
COc1ccc(-c2[nH]ncc2CN2CCCC(C(=O)c3cccc(OC)c3)C2)cc1 (stereo unspecified)	11	1	-13	-4	-18	-10
O=C(c1ccc2c(c1)OCO2)C1CCCN(Cc2ccc3nsnc3c2)C1 (stereo unspecified)	78*	1	-8	-10	-27	-18
Cc1ccc(C(=O)Sc2cccccc2=O)cc1	33*	4	2	-5	-3	35*
Cc1ccc(S(=O)(=O)N(C)C[C@@H]2OCc3cnnn3CCCC(=O)N([C@H](C)CO)C[C@@H]2C)cc1	-13	2	-5	9	8	3
COC(=O)c1cc(CSc2nc3ccccc3c(=O)n2C)oc1C	67*	14	-5	-5	-31	15
